Experimental data reported in the supplement of paper PMC11732987, “Enantioselective OTUD7B fragment discovery through chemoproteomics screening and high-throughput optimisation” (Communications Chemistry, 2025).

Legend:
Experiment in all cases: log2 ratio of Biotin-Ahx-Ub-VS probe labelling (fragment/DMSO); higher = less target engagement (more negative = stronger competition), active = hit call of the paper (q ≤ 0.05, log2 ratio ≤ -1)
Conditions in all cases: compound concentration: 200 uM; treatment time: 3 h
UniProt O00507 = biological target: UniProt O00507
Summary of the method: (§1)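 The table lists average log2 ratios of fragment over vehicle, from an unpaired t-test on global-median-normalised Spectronaut label-free quantities. Proteins with ≥2 unique peptides were used. Samples were HEK293T lysate (495 µg) treated in triplicate with fragment at 200 µM or vehicle for 3 h, then with Biotin-Ahx-Ub-VS (0.5 µM final) for 1 h, with labelled DUBs NeutrAvidin-enriched and run by diaPASEF LC-MS/MS.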

UniProt P51784 = biological target: UniProt P51784
Summary of the method: as §1

UniProt Q5T2D3 = biological target: T1, UniProt Q5T2D3
T1 sequence (whole entry): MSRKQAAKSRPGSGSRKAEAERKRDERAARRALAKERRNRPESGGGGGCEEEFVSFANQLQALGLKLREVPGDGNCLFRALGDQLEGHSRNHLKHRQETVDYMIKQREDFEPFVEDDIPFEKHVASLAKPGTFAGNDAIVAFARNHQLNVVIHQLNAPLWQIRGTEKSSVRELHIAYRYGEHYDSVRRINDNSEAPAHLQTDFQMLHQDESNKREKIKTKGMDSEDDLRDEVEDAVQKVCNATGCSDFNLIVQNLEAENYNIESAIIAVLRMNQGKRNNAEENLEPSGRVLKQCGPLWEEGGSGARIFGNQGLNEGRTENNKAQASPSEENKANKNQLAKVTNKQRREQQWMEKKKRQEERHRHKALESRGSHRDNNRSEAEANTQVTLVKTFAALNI
Summary of the method: as §1

UniProt Q8TE49 = biological target: T2, UniProt Q8TE49
T2 sequence (whole entry): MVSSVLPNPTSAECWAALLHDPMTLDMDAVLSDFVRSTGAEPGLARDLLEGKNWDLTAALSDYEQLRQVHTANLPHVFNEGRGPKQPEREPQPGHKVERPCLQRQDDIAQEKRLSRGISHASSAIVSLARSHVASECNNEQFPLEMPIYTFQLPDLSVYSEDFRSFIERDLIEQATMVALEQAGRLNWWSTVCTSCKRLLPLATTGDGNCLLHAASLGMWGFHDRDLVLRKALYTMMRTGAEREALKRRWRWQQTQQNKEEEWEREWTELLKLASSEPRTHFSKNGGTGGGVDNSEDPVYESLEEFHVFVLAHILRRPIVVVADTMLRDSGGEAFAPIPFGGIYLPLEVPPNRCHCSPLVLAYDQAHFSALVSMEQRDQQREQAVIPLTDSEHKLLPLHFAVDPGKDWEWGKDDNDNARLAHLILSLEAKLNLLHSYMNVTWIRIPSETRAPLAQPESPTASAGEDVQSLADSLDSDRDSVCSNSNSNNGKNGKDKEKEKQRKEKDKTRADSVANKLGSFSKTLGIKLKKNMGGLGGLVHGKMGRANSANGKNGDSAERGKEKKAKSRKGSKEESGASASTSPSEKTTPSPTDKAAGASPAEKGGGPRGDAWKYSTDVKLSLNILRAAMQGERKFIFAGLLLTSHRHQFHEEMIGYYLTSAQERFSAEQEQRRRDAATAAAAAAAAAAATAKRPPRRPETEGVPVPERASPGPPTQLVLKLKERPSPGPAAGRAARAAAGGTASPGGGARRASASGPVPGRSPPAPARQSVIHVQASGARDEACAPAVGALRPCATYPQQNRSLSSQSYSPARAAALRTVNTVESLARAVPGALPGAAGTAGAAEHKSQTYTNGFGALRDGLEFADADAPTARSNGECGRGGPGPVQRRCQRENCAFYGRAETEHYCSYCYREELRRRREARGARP
Summary of the method: as §1

UniProt Q9P2H5 = biological target: T3, UniProt Q9P2H5
T3 sequence (whole entry): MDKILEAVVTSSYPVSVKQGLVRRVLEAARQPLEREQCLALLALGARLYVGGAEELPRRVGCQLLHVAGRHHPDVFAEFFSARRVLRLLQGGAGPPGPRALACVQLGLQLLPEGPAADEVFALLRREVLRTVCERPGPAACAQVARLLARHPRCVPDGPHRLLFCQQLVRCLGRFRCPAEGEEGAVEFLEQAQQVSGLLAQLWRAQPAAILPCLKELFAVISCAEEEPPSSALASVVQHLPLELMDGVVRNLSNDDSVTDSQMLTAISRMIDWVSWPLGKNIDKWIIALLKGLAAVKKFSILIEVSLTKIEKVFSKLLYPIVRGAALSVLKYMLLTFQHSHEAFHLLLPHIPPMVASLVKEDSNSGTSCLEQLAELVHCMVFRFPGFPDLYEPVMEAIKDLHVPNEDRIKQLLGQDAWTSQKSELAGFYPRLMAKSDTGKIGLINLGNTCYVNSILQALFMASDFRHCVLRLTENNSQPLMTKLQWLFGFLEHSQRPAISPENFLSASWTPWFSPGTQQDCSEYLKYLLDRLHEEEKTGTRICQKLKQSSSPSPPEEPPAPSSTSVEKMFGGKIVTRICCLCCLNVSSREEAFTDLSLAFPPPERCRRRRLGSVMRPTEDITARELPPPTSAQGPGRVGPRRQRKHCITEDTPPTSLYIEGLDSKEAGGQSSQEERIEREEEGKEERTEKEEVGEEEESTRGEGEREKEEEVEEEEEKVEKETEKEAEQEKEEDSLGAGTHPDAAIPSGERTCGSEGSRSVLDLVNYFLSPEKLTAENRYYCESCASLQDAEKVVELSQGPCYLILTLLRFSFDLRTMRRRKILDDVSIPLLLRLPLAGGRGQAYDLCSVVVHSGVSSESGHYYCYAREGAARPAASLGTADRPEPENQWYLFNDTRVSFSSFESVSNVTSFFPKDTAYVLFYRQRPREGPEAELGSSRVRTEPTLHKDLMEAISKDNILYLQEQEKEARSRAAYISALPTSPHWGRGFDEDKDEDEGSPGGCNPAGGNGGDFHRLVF
Summary of the method: as §1

UniProt Q9UGI0 = biological target: T4, UniProt Q9UGI0
T4 sequence (whole entry): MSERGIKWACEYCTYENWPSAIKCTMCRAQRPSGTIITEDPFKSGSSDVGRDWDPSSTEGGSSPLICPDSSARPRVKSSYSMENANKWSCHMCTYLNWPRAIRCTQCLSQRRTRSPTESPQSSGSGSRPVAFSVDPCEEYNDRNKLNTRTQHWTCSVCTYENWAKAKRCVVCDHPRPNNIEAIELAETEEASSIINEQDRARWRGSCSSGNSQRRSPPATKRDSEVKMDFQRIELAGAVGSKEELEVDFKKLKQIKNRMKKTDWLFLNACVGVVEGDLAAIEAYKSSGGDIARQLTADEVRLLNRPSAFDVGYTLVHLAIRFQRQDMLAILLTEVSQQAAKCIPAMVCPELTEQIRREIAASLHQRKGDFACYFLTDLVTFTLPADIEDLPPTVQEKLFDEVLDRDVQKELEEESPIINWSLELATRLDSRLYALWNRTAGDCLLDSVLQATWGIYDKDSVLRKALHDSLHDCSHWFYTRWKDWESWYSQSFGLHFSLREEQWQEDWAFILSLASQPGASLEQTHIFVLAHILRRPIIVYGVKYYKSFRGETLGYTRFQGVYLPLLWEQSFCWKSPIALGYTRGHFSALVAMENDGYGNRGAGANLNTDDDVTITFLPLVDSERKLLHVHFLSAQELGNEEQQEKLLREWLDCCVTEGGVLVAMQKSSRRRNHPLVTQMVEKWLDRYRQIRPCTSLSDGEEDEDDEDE
Summary of the method: as §1

YOD1 = biological target: T5, YOD1 (UniProt Q5VVQ6)
T5 sequence (whole entry): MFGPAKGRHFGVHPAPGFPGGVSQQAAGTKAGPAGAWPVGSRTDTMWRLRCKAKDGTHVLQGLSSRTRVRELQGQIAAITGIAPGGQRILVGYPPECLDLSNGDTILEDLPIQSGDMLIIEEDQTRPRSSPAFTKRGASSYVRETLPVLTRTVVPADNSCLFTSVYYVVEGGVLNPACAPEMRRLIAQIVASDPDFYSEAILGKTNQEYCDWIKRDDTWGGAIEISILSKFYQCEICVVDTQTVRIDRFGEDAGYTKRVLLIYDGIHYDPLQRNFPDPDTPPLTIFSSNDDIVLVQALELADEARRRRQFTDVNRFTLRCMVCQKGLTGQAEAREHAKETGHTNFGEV
Summary of the method: as §1

Measured: log2 ratio of Biotin-Ahx-Ub-VS probe labelling

Sequence of UniProt O00507 (O00507 whole entry, the tested form may be a part): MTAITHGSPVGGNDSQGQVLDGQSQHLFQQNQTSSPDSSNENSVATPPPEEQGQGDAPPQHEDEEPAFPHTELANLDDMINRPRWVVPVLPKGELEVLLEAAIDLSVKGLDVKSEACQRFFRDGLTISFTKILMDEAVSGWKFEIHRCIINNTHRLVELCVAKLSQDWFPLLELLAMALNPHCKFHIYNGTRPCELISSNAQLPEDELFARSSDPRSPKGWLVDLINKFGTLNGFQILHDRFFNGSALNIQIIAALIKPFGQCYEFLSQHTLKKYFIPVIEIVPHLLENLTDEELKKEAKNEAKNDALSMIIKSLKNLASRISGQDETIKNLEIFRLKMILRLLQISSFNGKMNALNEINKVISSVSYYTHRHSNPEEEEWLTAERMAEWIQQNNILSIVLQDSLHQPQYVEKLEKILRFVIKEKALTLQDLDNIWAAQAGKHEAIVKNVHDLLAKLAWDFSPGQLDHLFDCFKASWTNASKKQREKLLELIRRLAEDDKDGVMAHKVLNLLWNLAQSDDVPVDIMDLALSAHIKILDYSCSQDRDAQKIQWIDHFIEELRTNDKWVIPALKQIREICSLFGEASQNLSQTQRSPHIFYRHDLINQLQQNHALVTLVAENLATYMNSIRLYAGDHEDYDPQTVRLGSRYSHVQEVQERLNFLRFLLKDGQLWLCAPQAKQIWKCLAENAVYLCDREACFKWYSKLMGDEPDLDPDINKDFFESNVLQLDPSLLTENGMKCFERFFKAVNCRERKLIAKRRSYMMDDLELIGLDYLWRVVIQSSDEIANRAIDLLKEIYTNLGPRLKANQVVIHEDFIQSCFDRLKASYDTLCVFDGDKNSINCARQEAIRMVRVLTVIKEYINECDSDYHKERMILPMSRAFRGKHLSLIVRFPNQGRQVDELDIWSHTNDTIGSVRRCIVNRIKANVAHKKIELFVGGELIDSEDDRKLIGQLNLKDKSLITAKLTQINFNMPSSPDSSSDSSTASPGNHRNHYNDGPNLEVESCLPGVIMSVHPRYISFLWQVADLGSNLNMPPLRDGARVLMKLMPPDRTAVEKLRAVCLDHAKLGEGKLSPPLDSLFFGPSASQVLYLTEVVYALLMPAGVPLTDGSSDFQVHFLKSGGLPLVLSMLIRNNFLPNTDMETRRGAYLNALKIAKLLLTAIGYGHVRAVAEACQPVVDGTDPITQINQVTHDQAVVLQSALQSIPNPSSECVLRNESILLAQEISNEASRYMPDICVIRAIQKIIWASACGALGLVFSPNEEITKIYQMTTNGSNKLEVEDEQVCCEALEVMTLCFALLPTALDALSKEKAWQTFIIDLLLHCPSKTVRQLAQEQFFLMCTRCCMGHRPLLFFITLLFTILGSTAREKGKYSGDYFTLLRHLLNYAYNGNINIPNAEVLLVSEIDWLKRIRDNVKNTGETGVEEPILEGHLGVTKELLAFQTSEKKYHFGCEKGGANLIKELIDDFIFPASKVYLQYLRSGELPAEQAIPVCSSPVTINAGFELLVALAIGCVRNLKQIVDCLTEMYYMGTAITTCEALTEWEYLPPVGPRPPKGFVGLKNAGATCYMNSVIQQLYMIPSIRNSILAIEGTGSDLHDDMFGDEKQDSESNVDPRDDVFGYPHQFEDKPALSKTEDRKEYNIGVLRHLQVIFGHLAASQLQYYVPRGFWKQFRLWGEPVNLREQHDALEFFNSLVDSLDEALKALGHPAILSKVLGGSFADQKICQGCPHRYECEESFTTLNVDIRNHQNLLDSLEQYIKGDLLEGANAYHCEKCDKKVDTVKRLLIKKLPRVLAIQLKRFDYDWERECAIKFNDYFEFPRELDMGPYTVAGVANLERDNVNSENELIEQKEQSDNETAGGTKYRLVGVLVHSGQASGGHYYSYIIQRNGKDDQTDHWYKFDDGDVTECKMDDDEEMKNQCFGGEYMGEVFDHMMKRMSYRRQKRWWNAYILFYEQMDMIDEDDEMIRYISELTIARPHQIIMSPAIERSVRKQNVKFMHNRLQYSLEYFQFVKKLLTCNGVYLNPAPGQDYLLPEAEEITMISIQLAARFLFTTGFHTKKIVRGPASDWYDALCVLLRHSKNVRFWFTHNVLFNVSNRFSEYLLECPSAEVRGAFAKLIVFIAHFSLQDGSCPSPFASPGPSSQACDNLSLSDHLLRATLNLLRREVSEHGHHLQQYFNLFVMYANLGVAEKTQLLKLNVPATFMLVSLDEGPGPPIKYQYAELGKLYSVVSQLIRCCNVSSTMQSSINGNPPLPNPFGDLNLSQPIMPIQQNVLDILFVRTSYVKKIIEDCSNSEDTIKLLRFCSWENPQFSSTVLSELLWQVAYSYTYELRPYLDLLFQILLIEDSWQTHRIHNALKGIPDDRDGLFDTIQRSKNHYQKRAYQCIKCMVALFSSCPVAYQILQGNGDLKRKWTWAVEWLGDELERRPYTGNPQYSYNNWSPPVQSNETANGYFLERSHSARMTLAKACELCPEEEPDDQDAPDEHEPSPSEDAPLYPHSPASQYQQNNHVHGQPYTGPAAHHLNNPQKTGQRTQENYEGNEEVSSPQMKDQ
Sequence of UniProt P51784 (P51784 whole entry): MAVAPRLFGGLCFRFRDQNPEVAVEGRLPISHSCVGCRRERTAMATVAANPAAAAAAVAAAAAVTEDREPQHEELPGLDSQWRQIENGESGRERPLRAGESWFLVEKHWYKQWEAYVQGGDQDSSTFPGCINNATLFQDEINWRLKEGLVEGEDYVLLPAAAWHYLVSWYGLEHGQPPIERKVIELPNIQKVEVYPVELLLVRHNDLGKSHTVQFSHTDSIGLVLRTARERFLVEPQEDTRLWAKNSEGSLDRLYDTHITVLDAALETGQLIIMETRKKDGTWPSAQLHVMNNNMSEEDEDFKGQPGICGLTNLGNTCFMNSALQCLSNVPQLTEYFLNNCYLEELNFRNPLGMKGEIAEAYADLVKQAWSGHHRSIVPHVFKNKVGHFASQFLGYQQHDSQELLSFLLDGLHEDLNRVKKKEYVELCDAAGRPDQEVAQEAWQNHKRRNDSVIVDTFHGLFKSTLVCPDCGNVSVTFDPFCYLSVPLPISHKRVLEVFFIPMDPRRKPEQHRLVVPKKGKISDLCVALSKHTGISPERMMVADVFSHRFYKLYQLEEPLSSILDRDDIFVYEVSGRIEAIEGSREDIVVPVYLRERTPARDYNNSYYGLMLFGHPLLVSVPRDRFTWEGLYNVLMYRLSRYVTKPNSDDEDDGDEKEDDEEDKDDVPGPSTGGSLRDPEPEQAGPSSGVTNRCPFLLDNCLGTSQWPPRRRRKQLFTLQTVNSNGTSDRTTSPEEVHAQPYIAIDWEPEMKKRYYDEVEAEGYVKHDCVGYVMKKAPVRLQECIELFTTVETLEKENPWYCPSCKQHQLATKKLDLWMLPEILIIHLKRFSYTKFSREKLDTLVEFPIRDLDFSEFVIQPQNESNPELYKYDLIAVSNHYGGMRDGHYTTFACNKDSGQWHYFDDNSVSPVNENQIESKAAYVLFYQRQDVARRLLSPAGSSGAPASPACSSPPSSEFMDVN

Cl.Cn1nc2c(c1CNC(=O)CCl)CCCC2
inactive: UniProt O00507 0.0971 | UniProt P51784 0.0528 | UniProt Q5T2D3 -0.274 | UniProt Q8TE49 -0.529 | UniProt Q9P2H5 -0.23 | UniProt Q9UGI0 -0.319 | YOD1 -0.144

CCN1C(=O)C2CN(C(=O)CCl)CCN2C1=O (centres undefined)
inactive: UniProt O00507 0.428 | UniProt P51784 0.0433 | UniProt Q5T2D3 -0.0669 | UniProt Q8TE49 -0.958 | UniProt Q9P2H5 -0.223 | UniProt Q9UGI0 0.112 | YOD1 0.177

O=C(CCl)N1CCOC2(CCC2)CC1
active: UniProt Q9UGI0 -1.19
inactive: UniProt O00507 -0.268 | UniProt P51784 -0.147 | UniProt Q5T2D3 -0.0132 | UniProt Q8TE49 -0.472 | UniProt Q9P2H5 -0.184 | YOD1 -0.0502

Cc1cnc2[nH]cc(CCNC(=O)CCl)c2c1
inactive: UniProt O00507 -0.277 | UniProt P51784 0.0378 | UniProt Q5T2D3 -0.197 | UniProt Q8TE49 -0.5 | UniProt Q9P2H5 0.0093 | UniProt Q9UGI0 -0.444 | YOD1 -0.097

Cc1ccccc1C1(CNC(=O)CCl)CCOCC1
inactive: UniProt O00507 0.332 | UniProt P51784 0.00427 | UniProt Q5T2D3 -0.0687 | UniProt Q8TE49 -0.333 | UniProt Q9P2H5 -0.221 | UniProt Q9UGI0 -0.577 | YOD1 -0.0207

Cc1n[nH]c(=O)c2c(NC(=O)CCl)oc(C)c12
inactive: UniProt O00507 0.347 | UniProt P51784 0.0686 | UniProt Q5T2D3 -0.674 | UniProt Q8TE49 -0.575 | UniProt Q9P2H5 -0.144 | UniProt Q9UGI0 0.264 | YOD1 0.238

CN(C)S(=O)(=O)c1ccccc1CNC(=O)CCl
inactive: UniProt O00507 -0.154 | UniProt P51784 0.0361 | UniProt Q5T2D3 -0.255 | UniProt Q8TE49 -0.178 | UniProt Q9P2H5 -0.0151 | UniProt Q9UGI0 -0.47 | YOD1 0.0246

Cc1n[nH]c2c1CN(C(=O)CCl)CC2
active: UniProt Q8TE49 -1.43 | UniProt Q9UGI0 -1.32
inactive: UniProt O00507 -0.966 | UniProt P51784 -0.554 | UniProt Q5T2D3 -0.696 | UniProt Q9P2H5 -0.801 | YOD1 -0.674

O=C(CCl)N(C1=CCCCC1)C1CC1
inactive: UniProt O00507 0.309 | UniProt P51784 -0.0543 | UniProt Q5T2D3 -0.118 | UniProt Q8TE49 -0.435 | UniProt Q9P2H5 -0.351 | UniProt Q9UGI0 0.0561 | YOD1 -0.0863

CNC(=O)C1CCN(C(=O)CCl)CC1
inactive: UniProt O00507 -0.581 | UniProt P51784 0.091 | UniProt Q5T2D3 0.0899 | UniProt Q8TE49 -0.129 | UniProt Q9P2H5 0.179 | UniProt Q9UGI0 0.0343 | YOD1 -0.239

COc1ccccc1C(C)NC(=O)CCl (centres undefined)
inactive: UniProt O00507 -0.445 | UniProt P51784 -0.212 | UniProt Q5T2D3 -0.15 | UniProt Q8TE49 -0.696 | UniProt Q9P2H5 -0.277 | UniProt Q9UGI0 -0.788 | YOD1 -0.23

NS(=O)(=O)c1ccc(Cl)c(NC(=O)CCl)c1
active: UniProt Q8TE49 -1.53
inactive: UniProt O00507 -0.168 | UniProt P51784 0.0886 | UniProt Q5T2D3 -0.424 | UniProt Q9P2H5 -0.0565 | UniProt Q9UGI0 -0.791 | YOD1 -0.361

O=C(CCl)NC1(c2ccc3c(c2)OCCO3)CCCC1
inactive: UniProt O00507 -0.152 | UniProt P51784 -0.000106 | UniProt Q5T2D3 -0.339 | UniProt Q8TE49 -0.447 | UniProt Q9P2H5 -0.3 | UniProt Q9UGI0 -0.26 | YOD1 -0.199

COc1ccc(Cl)cc1NC(=O)CCl
inactive: UniProt O00507 -0.985 | UniProt P51784 -0.276 | UniProt Q5T2D3 -0.485 | UniProt Q8TE49 -0.837 | UniProt Q9P2H5 -0.335 | UniProt Q9UGI0 -0.741 | YOD1 -0.669

Cl.O=C(CCl)NC1(c2ncccn2)CCC1
inactive: UniProt O00507 -0.0196 | UniProt P51784 0.0134 | UniProt Q5T2D3 -0.0112 | UniProt Q8TE49 0.0256 | UniProt Q9P2H5 -0.0207 | UniProt Q9UGI0 -0.201 | YOD1 0.161

Cc1ccccc1OCC(=O)N1CCN(C(=O)CCl)CC1
inactive: UniProt O00507 0.258 | UniProt P51784 -0.215 | UniProt Q5T2D3 -0.106 | UniProt Q8TE49 -0.335 | UniProt Q9P2H5 -0.172 | UniProt Q9UGI0 -0.104 | YOD1 -0.00243

Cc1cc(C(=O)NC2CCN(C(=O)CCl)CC2)no1
inactive: UniProt O00507 -0.438 | UniProt P51784 -0.169 | UniProt Q5T2D3 -0.252 | UniProt Q8TE49 -0.394 | UniProt Q9P2H5 0.0224 | UniProt Q9UGI0 -0.0524 | YOD1 -0.256
